Measured values published in PubChem BioAssay (NCI).
The panel holds about 83,000 compounds, 20% with a hit somewhere; the sample as a whole holds those more often.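 Compound tested at a single concentration for 48 hours in 96-well plates; a percent growth value below 10 was scored as active.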 Activity calls are given as the source filed them.

How the values were obtained:
Experiment in all cases: NCI-60 one-dose screen, 48 h (100 = growth as untreated, 0 = no growth, -100 = all killed)
Details in all cases: 10 µM unless noted
[1] = tested on: T-47D breast
[2] = tested on: BT-549 breast
[3] = tested on: MDA-MB-435 melanoma
[4] = tested on: SW-620 colon
[5] = tested on: MCF7 breast
[6] = tested on: HCT-116 colon
[7] = tested on: HCC-2998 colon
[8] = tested on: KM12 colon

Measured: growth

O=C1C(SCc2ccccc2)=C(Cl)CN1c1ccccc1
inactive: [1] 88% | [2] 108% | [3] 96.8% | [4] 102% | [5] 40.6% | [6] 88.5% | [7] 103% | [8] 98.3%

N#Cc1c(-c2ccc(F)cc2)cc(-c2c[nH]c3ccccc23)nc1-c1c[nH]c2ccccc12
inactive: [1] 89.9% | [2] 109% | [3] 107% | [4] 107% | [5] 89.3% | [6] 105% | [7] 109% | [8] 101%

NC(=O)c1ncn2c(=O)n(CCF)nnc12
inactive: [1] 88.8% | [2] 110% | [3] 82.4% | [4] 40.4% | [5] 57.8% | [6] 47.4% | [7] 56.4% | [8] 83.5%

N#CC1=C2NCCCNc3oc(nc3C#N)Cc3ccccc3CC(=N1)O2
inactive: [1] 92.6% | [2] 135% | [3] 95.1% | [4] 50.7% | [5] 33.8% | [6] 23.4% | [7] 114% | [8] 93.6%

Cc1ccc(S(=O)(=O)NCCCNc2nc(Nc3ccc(N4CCN(C)CC4)cc3)nc3ccsc23)cc1
inactive: [1] 17.2% | [4] 20.5% | [5] 19% | [7] 27.3% | [8] 35.8%
active: [2] -1% | [3] 0.595% | [6] 5.69%

O=C(Nc1cc(C(F)(F)F)cc(C(F)(F)F)c1)Nc1ccc2oc(=O)ccc2c1
active: [1] 4.8% | [3] 3.64% | [5] 3.81% | [6] 2.09% | [8] 9.67%
inactive: [2] 10% | [4] 19.4% | [7] 11.2%

Cc1ccc2c(n1)C(=O)C(Cl)=C(Nc1ccc(C(C)C)cc1)C2=O
active: [1] -47% | [3] -81.2% | [4] -22.8% | [5] -56.3% | [6] -70.8% | [7] 3.71%
inactive: [2] 91.9% | [8] 57.8%

CN1CCN(CC#CCn2c3c(c4ccccc42)C[C@]2(C)[C@H]4CC=C5[C@@H]6CC(C)(C)CC[C@]6(C(=O)N6CCOCC6)CC[C@@]5(C)[C@]4(C)CC[C@H]2C3(C)C)CC1
active: [5] -3.42%
inactive: [1] 78.7% | [2] 96.2% | [3] 82.7% | [4] 11.6% | [6] 22% | [7] 85.4% | [8] 66%

Brc1cc(-c2cc(-c3ccc4c(c3)OCCO4)[nH]n2)cs1
active: [3] -26.8%
inactive: [1] 38.5% | [2] 66% | [4] 36.7% | [5] 14.7% | [6] 41.5% | [7] 62.1% | [8] 27.7%

CN1CCN(c2ccc(Nc3nc(NCCCNS(=O)(=O)c4ccc(C(F)(F)F)cc4)c4sccc4n3)cc2)CC1
active: [1] -29% | [2] -88.1% | [3] -62.4% | [4] -33.5% | [5] -70% | [6] -73.8% | [7] -63.5% | [8] -25.2%

Cc1ccc(/C(N)=N/C(N)=N/c2nc3ccccc3s2)cc1
inactive: [1] 80.9% | [2] 102% | [3] 103% | [4] 107% | [5] 74% | [6] 86% | [7] 104% | [8] 64.1%

O=C(CCCCCCNC(=O)C(O)(O)C(F)(F)F)Nc1ccc(Br)cc1
inactive: [2] 19.5% | [5] 13.7% | [8] 14.1%
active: [1] 8.06% | [3] 6.63% | [4] 3.78% | [6] -6.77% | [7] 1.89%

C/C(=N\NC(N)=S)c1nnn(-c2ccc([N+](=O)[O-])cc2)c1C
inactive: [1] 92% | [2] 95.5% | [3] 102% | [4] 94.9% | [5] 91.9% | [6] 98.6% | [7] 100% | [8] 96.8%

Clc1cccc(/C=N/Nc2nc(N/N=C/c3cccc(Cl)c3)nc(N3CCOCC3)n2)c1
inactive: [1] 68.5% | [2] 92.7% | [3] 49.3% | [4] 18.1% | [5] 43% | [6] 22.8% | [7] 59% | [8] 30.2%

COc1cc2cc(Oc3ccc(NC(=O)c4cc(C(F)(F)F)cc(C(F)(F)F)c4)cc3)c(C)nc2cc1OCCN1CCOCC1
inactive: [1] 84.7% | [2] 71.4% | [3] 65.4% | [4] 97.2% | [5] 26.4% | [6] 11.9% | [7] 113% | [8] 73.5%

Cn1c(SCC(=O)c2ccco2)nc2ccccc2c1=O
inactive: [1] 55.3% | [2] 96.5% | [3] 105% | [4] 111% | [5] 18.3% | [6] 102% | [7] 112% | [8] 86.3%

C#CCn1cc(/C=N/Nc2nc(-c3ccc(Br)cc3)cs2)c2ccccc21
inactive: [1] 76.4% | [2] 111% | [3] 106% | [4] 98.7% | [5] 64.1% | [6] 85.4% | [7] 116% | [8] 104%

COC(=O)CCSC1=C(C)C(=O)c2ccccc2C1=O
inactive: [1] 43.5% | [2] 88.8% | [3] 106% | [4] 96.3% | [5] 73.3% | [6] 91.5% | [7] 111% | [8] 82.7%

CN1CCN(c2ccc(Nc3nc(NCCCNS(=O)(=O)c4ccccc4)c4sccc4n3)cc2)CC1
inactive: [1] 36.8% | [2] 62.1% | [3] 50.6% | [4] 52.5% | [5] 35.5% | [6] 16.7% | [7] 60.4% | [8] 73.3%

Cn1cc(-c2nn3cc(-c4ccncc4)nc3s2)c2cc(Br)ccc21
inactive: [1] 37.5% | [2] 49.5% | [3] 32.4% | [4] 42.3% | [5] 26.2% | [6] 25% | [7] 58.9% | [8] 65.8%

Cn1cc(-c2nnc(N)nc2-c2c[nH]c3ccc(Br)cc23)c2cc(Br)ccc21
inactive: [1] 88% | [2] 91.1% | [3] 93.7% | [4] 112% | [5] 90.7% | [6] 98.8% | [7] 114% | [8] 99.4%

Fc1cc(F)cc(NNC(=S)c2ccccc2)c1
active: [1] -2.7%
inactive: [2] 17.8% | [3] 64% | [4] 58% | [5] 37.5% | [6] 20.9% | [7] 87% | [8] 49.1%

CC(Nc1ncnc2ccc(-c3cnc(N)nc3)cc12)c1ccccc1 (stereo not given)
inactive: [1] 12.2% | [2] 19.9% | [3] 50.4% | [4] 67.4% | [5] 18.5% | [6] 33% | [7] 43% | [8] 54.7%

O=C(CCCCCCNC(=O)C(O)(O)C(F)(F)F)Nc1ncc(-c2ccc(Br)cc2)s1
active: [1] 3.85% | [2] -20.5% | [3] 6.58% | [4] -16.2% | [5] 6.6% | [6] -26.3% | [7] -54.6% | [8] -67%

COc1ccc(CC(C)=C(c2ccc(OCCN3CCCC3)cc2)c2ccc(OCCN3CCCC3)cc2)cc1
active: [1] -49.9% | [2] -69.5% | [3] -76.4% | [4] -53% | [5] -80% | [6] -17.6% | [7] -80.3% | [8] -95.3%

COc1ccc(-c2c3c(cn2Cc2cccc(OC)c2)-c2oncc2CCC3)cc1
inactive: [1] 75.7% | [2] 105% | [3] 98.1% | [4] 96.4% | [5] 96.9% | [6] 96.9% | [7] 111% | [8] 83.1%

CC[C@]12C=CCN3CC[C@]4(C(=C(C(=O)OC)C1)Nc1cc5c(cc14)[C@@H]1[C@H](O5)[C@@H](O)[C@@]4(CC)CC(C(=O)OC)=C5Nc6cc(O)ccc6[C@@]56CCN1C46)C32 (stereo not given in full)
inactive: [2] 18.8%
active: [1] 6.91% | [3] -38.2% | [4] 2.78% | [5] 3.26% | [6] -70.5% | [7] -64.8% | [8] -30.2%

CN1CCN(Cc2ccc(NC(=O)c3cncc(C#Cc4cnc5ccc(OCC6COC6)nn45)c3)cc2C(F)(F)F)CC1
active: [1] -1.42% | [2] -71.5% | [3] -92.3% | [4] -29.8% | [5] -70.8% | [6] -78.6% | [7] -77.4% | [8] -73.6%

O=C1Nc2ccc(F)cc2/C1=C\C(=O)c1ccc(NS(=O)(=O)c2ccccc2)cc1
inactive: [1] 96.7% | [2] 111% | [3] 92.5% | [4] 43.1% | [5] 22.5% | [6] 56.9% | [7] 116% | [8] 102%

CC1(C)CC[C@]23CC[C@]4(C)[C@H](CC[C@@H]5[C@@]6(C)CC[C@H](NCO)C(C)(C)[C@@H]6CC[C@]54C)[C@H]2[C@H]1OC3
active: [4] -73.5% | [5] 1.96% | [6] -9.59% | [7] -24% | [8] -0.242%
inactive: [1] 44.2% | [2] 98.5% | [3] 38.8%
